Mdm2-MdmX inh: inhibitors of human Mdm2/MdmX interaction. O15151+Q00987. SaOS-2 split-luciferase Mdm2/MdmX complementation, luminescence. inhibition, % at 8 µM. hit rate 3% among 330,000;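 active means inhibition of at least 50% at 8 µM in the primary screen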
Target sequence (O15151 whole entry, looked up): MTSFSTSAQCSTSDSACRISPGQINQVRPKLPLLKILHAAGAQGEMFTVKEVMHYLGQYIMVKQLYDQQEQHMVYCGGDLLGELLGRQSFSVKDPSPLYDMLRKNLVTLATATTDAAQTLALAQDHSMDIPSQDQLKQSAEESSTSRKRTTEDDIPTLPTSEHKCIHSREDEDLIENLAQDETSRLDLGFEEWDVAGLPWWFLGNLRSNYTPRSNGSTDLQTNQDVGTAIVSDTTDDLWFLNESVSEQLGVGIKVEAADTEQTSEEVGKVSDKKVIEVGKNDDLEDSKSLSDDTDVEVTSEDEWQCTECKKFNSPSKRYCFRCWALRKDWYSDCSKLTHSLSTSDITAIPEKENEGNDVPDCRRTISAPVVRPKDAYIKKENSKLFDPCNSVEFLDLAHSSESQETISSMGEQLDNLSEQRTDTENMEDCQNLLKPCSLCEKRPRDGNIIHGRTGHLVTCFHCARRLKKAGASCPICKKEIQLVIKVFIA
Target sequence (Q00987 whole entry, looked up): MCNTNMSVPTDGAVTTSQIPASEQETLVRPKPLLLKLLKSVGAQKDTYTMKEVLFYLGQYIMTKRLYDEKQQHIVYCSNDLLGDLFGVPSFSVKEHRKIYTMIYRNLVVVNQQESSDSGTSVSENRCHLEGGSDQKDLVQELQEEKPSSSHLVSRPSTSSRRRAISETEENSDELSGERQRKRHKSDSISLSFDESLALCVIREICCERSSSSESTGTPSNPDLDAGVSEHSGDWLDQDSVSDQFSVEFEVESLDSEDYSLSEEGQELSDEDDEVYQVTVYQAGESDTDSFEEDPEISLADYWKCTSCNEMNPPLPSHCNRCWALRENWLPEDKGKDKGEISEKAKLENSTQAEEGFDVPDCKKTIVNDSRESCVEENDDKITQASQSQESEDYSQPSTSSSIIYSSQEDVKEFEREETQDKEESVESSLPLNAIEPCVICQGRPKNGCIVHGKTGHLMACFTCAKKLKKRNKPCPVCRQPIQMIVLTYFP
697 NFkB inh: inhibitors of the PMA/ionomycin-induced NF-kB reporter in 697 B cells. 697 B-cell NF-kB luciferase reporter, 16 h. hit rate 0.33% among 330,000. inhibition, % at 4 µM; in the data active means inhibition above about 35%
Gli-Sufu antag: Gli-Sufu pathway antagonism; inhibition, % at 5 µM; hit rate 0.74% among 340,000; Sufu-KO-LIGHT fibroblasts, Gli luciferase reporter luminescence; AID 588413;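 active means inhibition above about 55%, limit read from the data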
CSC inhib: cancer stem cell inhibition | cancer stem cell-like cells viability, luminescence | hit rate 1.1% among 300,000 | AID 2717 | inhibition, % at 7.5 µM; in the data active means inhibition above about 75%; tested in HMLE shEcad cells
Beta cell apopt: beta cell apoptosis inhibition; INS-1E cytokine-induced death, ATP luminescence, 48 h; percent of positive-control rescue, neutral wells zero; hit rate 0.8% among 300,000; protection from apoptosis, % (test concentration not listed); AID 435005;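 active means Every replicate reaches about 75%, or at least half do and their mean reaches it too, limit read from the data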;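 further: higher means more ATP so stronger rescue from cytokine killing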
Jurkat NFkB inh: lowers PMA/ionomycin-induced NF-kB signal in Jurkat cells; AID 435003; PMA/ionomycin-induced NF-kB luciferase reporter, luminescence; hit rate 0.53% among 330,000; inhibition, % at 4 µM; in the data active means inhibition above about 50%
Mdm2-MdmX conf: human Mdm2/MdmX binding inhibition, confirmed; shares compounds with Mdm2-MdmX inh; luminescent assay; inhibition, % at 8 µM; hit rate 55% among 10,000; AID 489028; in the data active means inhibition above about 40%
Full FLuc ctr: inhibits full-length luciferase, flagging false Mdm2/MdmX hits; SaOS-2 full-length luciferase counterscreen, luminescence; shares compounds with Mdm2-MdmX inh; hit rate 77% among 6,200; inhibition, % at 8 µM;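 active means mean inhibition at 8 µM reaching about 37%, which flags the compound as non-specific, limit read from the data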;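 further: p53-null SaOS-2 cells with luciferase driven by a doxycycline-inducible promoter; compound on cells about two nights before reading with doxycycline added after day one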
Of the large screens only hits and unclear results are named; the others gave an inactive call (follow-up assays come after a bar, where shown). Hits are enriched below; roughly 4.5% of the tested compounds scored in any of these assays.

CCOC(=S)SCC(=O)Nc1nccs1	none
Cn1cc(C(=O)N/N=C/c2ccc([N+](=O)[O-])cc2)c2ccccc21	none
Cc1occc1-c1nnc(SCC(=O)NC2CCC(C)CC2)o1 (stereo not given)	none (no result: CSC inhib)
N=c1ccn(Cc2ccc(F)cc2)cc1	none
C=C(C)COc1ccc(-c2[nH]ncc2-c2ccc(OC)cc2)c(O)c1	Mdm2-MdmX inh 63, CSC inhib inconclusive | Mdm2-MdmX conf 65 | Full FLuc ctr inactive
COc1ccc(-c2ccc3oc(-c4ccc(OC)cc4)c(C#CC4(O)CCCCC4)c3c2)cc1	Mdm2-MdmX inh 70, CSC inhib 77 | Mdm2-MdmX conf inactive
O=C(Oc1c(Cl)cc(Cl)c2cccnc12)c1cccs1	Mdm2-MdmX inh 76, CSC inhib 121, Beta cell apopt 75 | Mdm2-MdmX conf 57 | Full FLuc ctr inactive
CCOc1ccc(-n2nnnc2-c2nc3ccccc3s2)cc1	Mdm2-MdmX inh 74 | Mdm2-MdmX conf 49 | Full FLuc ctr 89
CC1CCN(CC(O)CN2c3ccccc3Sc3ccccc32)CC1 (stereo not given)	Mdm2-MdmX inh 54 | Mdm2-MdmX conf inactive
COc1ccccc1NC1=C(N2CCCCC2)C(=O)c2ccccc2C1=O	Mdm2-MdmX inh 74, CSC inhib 144, Beta cell apopt 102 | Mdm2-MdmX conf 46 | Full FLuc ctr inactive
Cc1ccc([N+](=O)[O-])cc1N=Nc1c(C)[nH]n(C(N)=S)c1=O	none
CN(C)CCCN1c2ccccc2Sc2ccc3ccccc3c21	none (no result: Mdm2-MdmX inh, 697 NFkB inh, CSC inhib, Beta cell apopt, Jurkat NFkB inh)
O=C(Nc1ccccc1F)c1ccc([N+](=O)[O-])s1	none
CC(=O)n1cc(N(C(=O)CCl)c2ccc([N+](=O)[O-])cc2)c2ccccc21	Mdm2-MdmX inh 98 | Mdm2-MdmX conf 80 | Full FLuc ctr 42
CC(C)C(C)NC(=O)CN1C(=O)NC(c2ccccc2)(c2ccccc2)C1=O (stereo not given)	none (no result: CSC inhib)
Cc1cc(-c2ccc(N=Nc3c(S(=O)(=O)O)cc4cc(S(=O)(=O)O)cc(N)c4c3O)c(C)c2)ccc1N=Nc1c(S(=O)(=O)O)cc2cc(S(=O)(=O)O)cc(N)c2c1O	Mdm2-MdmX inh 62, Beta cell apopt 77 (no result: Gli-Sufu antag) | Mdm2-MdmX conf 57 | Full FLuc ctr 48
CCOc1c(C)cnc2c1c(=O)n(Cc1ccc(Cl)cc1)c(=O)n2C	none
O=C(CCN1C(=O)/C(=C/c2ccccc2Cl)SC1=S)NNC(=O)c1cccnc1	none
O=C(/C=C/c1ccco1)NC(=S)Nc1cccc(-c2nc3ccccc3o2)c1	Mdm2-MdmX inh 59 | Mdm2-MdmX conf 53 | Full FLuc ctr 92
O=C(N/N=C/c1ccc(F)cc1)c1c(O)c2ccccc2[nH]c1=O	Mdm2-MdmX inh 88 | Mdm2-MdmX conf inactive
Cc1ccc(S(=O)(=O)Nc2ccccc2F)cc1C(=O)NCc1ccco1	none (no result: CSC inhib, Beta cell apopt)
CC1(C)Cc2ccccc2C(c2cc3ccccc3oc2=O)=N1	Mdm2-MdmX inh 62 | Mdm2-MdmX conf inactive
COc1ccc(N2CCN(C(=O)c3cc(=O)c4cc(C)c(C)cc4o3)CC2)cc1	none
CC1=NN(c2ccc(C)cc2)C(=O)/C1=C/c1ccc(-c2cc([N+](=O)[O-])ccc2O)o1	Mdm2-MdmX inh 66.5 (no result: CSC inhib, Beta cell apopt) | Mdm2-MdmX conf inactive
CCN(CC)S(=O)(=O)c1cc(NC(=O)C(C)OC(=O)c2[nH]c(C)c(C(C)=O)c2C)ccc1C (stereo not given)	Mdm2-MdmX inh 51 | Mdm2-MdmX conf 41 | Full FLuc ctr 43
CC(=O)c1cccc(NC(=O)CSc2n[nH]c(=O)n2C2CC2)c1	none
Cc1cccc(-c2cc3nc4c(c(N5CCOCC5)n3n2)CCCC4)c1	Mdm2-MdmX inh 65 | Mdm2-MdmX conf inactive
Cc1csc(Nc2nc(N)c(C(=O)Nc3cc(Cl)ccc3F)o2)n1	Mdm2-MdmX inh 55 | Mdm2-MdmX conf inactive
COc1ccc(-c2cn[nH]c2-c2ccc(O)cc2O)cc1	Mdm2-MdmX inh 71 | Mdm2-MdmX conf 70 | Full FLuc ctr inactive
CCN(CC)CCCNC(=O)c1cc(Cl)c(NC(=O)C2=C(C)OCCS2)cc1OC	none
Cc1ccc(NC(=O)C2=CC(c3cccs3)=NS(=O)(=O)N2C)cc1	Mdm2-MdmX inh 53 (no result: CSC inhib) | Mdm2-MdmX conf inactive
CC1CCN(c2nc(CN3CCCCC3)nc3scc(-c4ccccc4)c23)CC1	Mdm2-MdmX inh 57 | Mdm2-MdmX conf inactive
Nc1nc(N)c2cc([N+](=O)[O-])ccc2n1	none (no result: Mdm2-MdmX inh, 697 NFkB inh, CSC inhib, Beta cell apopt, Jurkat NFkB inh)
Cc1ccc(NC2CCCN(C(=O)Cc3nonc3C)C2)cc1C (stereo not given)	none
CC(C)(C)c1ccc(C(=O)N/N=C/c2ccccn2)cc1	none
Cc1onc(-c2ccccc2)c1C(=O)Nc1nnc(C(C)C)s1	none
COc1cccc(NC(=O)CN(c2cccc(OC)c2)S(C)(=O)=O)c1	none
Cc1cc(N2C(=O)C3C4CCC(C4)C3C2=O)no1 (stereo not given)	none
CN(C)CCCN1c2ccccc2Sc2ccc(Cl)cc21	Mdm2-MdmX inh 68 | Mdm2-MdmX conf inactive
COc1ccc(S(=O)(=O)N(C)C[C@H]2Oc3c(NC(=O)CCC(F)(F)F)cccc3C(=O)N([C@H](C)CO)C[C@@H]2C)cc1	none
Cc1ccc(S(=O)(=O)NCC(=O)N2CCN(S(=O)(=O)c3ccc(Cl)cc3)CC2)cc1C	none
Nc1c(C(=O)Nc2nc3ccccc3s2)sc2nc(-c3cccs3)ccc12	Mdm2-MdmX inh 86.8 | Mdm2-MdmX conf inactive
O=[N+]([O-])c1ccc(N=Nc2c(O)[nH]c3ccc(F)cc23)cc1	Mdm2-MdmX inh 54 | Mdm2-MdmX conf inactive
COc1cc2c(cc1NC(=S)NC(=O)/C=C/c1ccc(OC)c(OC)c1)oc1ccccc12	none (no result: Mdm2-MdmX inh, 697 NFkB inh, CSC inhib, Beta cell apopt, Jurkat NFkB inh)
C[C@H]1CN([C@@H](C)CO)C(=O)Cc2cc(NC(=O)CCC(F)(F)F)ccc2O[C@H]1CN(C)Cc1ccc(-c2ccccc2)cc1	Mdm2-MdmX inh 55, CSC inhib 123 | Mdm2-MdmX conf inactive
CCOC(=O)c1[nH]c2ccc(Cl)cc2c1NC(=O)/C=C/c1ccc2c(c1)OCO2	Mdm2-MdmX inh 56 | Mdm2-MdmX conf 45 | Full FLuc ctr 94
O=C(Nc1ncc([N+](=O)[O-])s1)c1ccc2c(c1)OCO2	Mdm2-MdmX inh 75 | Mdm2-MdmX conf 69 | Full FLuc ctr 64
COCCNC(=O)c1ccc2c(Cl)c3c(nc2c1)CCC3	none
Cc1ccc(S(=O)(=O)Nc2ccc(C(=O)N3CCCC3)cc2)c(C)c1NS(C)(=O)=O	none
c1ccc(N2CCN(c3nc(-c4cccs4)nc4ccccc34)CC2)cc1	none
COc1ccc2cc(C3CC(c4cccs4)=NN3C(C)=O)c(Cl)nc2c1 (stereo not given)	Mdm2-MdmX inh 55 | Mdm2-MdmX conf inactive
Cn1nc(-c2ccc(Cl)cc2)cc1NC(=O)CSCC(=O)O	none
